biological target: E3 ubiquitin-protein ligase XIAP (Homo sapiens) (UniProt P98170); experiment: small molecules binding XIAP protein – biophysical, small-molecule microarray, fluorescence 635 nm, primary screen (AID 1181); conditions: higher = more signal;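 note: score merges 667 nm emission and signal to noise over triplicate slides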
Sequence (P98170 whole entry, looked up): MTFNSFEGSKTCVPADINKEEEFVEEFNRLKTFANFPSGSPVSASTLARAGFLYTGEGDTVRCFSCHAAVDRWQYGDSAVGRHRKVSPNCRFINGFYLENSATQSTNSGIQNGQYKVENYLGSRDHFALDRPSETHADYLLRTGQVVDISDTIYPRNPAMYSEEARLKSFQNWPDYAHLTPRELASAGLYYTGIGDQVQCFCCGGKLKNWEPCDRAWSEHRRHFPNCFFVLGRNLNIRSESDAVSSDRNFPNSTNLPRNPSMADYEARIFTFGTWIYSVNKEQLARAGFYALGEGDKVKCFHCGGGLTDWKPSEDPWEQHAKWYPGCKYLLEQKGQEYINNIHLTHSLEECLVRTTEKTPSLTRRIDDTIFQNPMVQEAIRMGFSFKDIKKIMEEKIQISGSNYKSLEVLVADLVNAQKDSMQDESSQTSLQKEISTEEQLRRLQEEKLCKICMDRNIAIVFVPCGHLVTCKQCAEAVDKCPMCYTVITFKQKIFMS

Row | SMILES | composite z-score
1 | CN(C)C(=O)[C@]1(CCC(=O)OC(C)(C)C)N=C(c2ccc(OCCCO)cc2)O[C@@H]1c1ccccc1N=[N+]=[N-] | 0.0317
2 | [N-]=[N+]=NCc1ccccc1C[C@]1(C(=O)NCCN2CCOCC2)N=C(c2ccc(OCCCO)cc2)O[C@H]1c1ccccc1N=[N+]=[N-] | 0.317
3 | O=C1O[C@H](c2ccccc2)[C@H](c2ccccc2)N2[C@H]1[C@@H](C(=O)Nc1nc3ccccc3s1)[C@]1(C(=O)Nc3ccccc31)[C@H]2c1ccc(O)cc1 | -0.127

Reference: PubChem BioAssay
